Compounds with a hit are over-represented: about 10% of the library has one in this group of screens.
G9a block: blocks human histone lysine methyltransferase G9a. 350,000 tested, 8.8% active. Q96KQ7. G9a H3K9 monomethylation, AlphaScreen, 2 h. Potency, µM (top dose mostly 102 µM), without a hit: at the top dose activity, negative = inhibition, actives largely listed as inhibitors; further: on the % scale 0 is the no-effect control and ±100 the full control effect; nearly all actives have a fitted effect of over 75% in size
Target sequence (Q96KQ7 913-1193 limits assumed): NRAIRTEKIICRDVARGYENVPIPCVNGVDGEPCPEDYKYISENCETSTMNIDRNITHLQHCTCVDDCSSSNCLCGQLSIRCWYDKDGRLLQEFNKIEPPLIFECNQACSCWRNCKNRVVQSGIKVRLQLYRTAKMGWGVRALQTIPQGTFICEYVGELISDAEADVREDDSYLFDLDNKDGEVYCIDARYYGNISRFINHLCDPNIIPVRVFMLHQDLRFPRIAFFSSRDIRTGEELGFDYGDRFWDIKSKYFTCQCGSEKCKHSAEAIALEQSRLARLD
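Readings reflect AlphaScreen signal from monomethyl-H3K9 antibody detection. HMT at 20 nM; substrate b-H3K9 500 nM; cofactor SAM 20 uM; 2 h RT reaction; compounds tested as titrations in qHTS with 15 min preincubation.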
JMJD2A Tudor inh: JMJD2A Tudor domain (human) inhibition; 390,000 tested, 4.4% active; AlphaScreen JMJD2A-Tudor / H3K4me3 peptide binding; O75164; Potency, µM (titrated, usually from 114 µM), inactives show top-dose activity change, negative = inhibition, usual class: inhibitors; further: on the % scale 0 is the no-effect control and ±100 the full control effect; nearly all actives have a fitted effect of over 50% in size
BAZ2B inh: blocks human BAZ2B; AlphaScreen BAZ2B-H3K14Ac peptide displacement; Q9UIF8; AID 504333; Potency, µM (titrated, usually from 114 µM), for inactives: at the highest dose activity change, negative = inhibition, most hits filed as inhibitors; 360,000 tested, 4.4% active; further: on the % scale 0 is the no-effect control and ±100 the full control effect; nearly all actives have a fitted effect of over 60% in size
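Multi-concentration screen (max 110 uM) measuring displacement of acetylated histone H3 peptide from BAZ2B by AlphaScreen, using 50 nM protein, 50 nM peptide and 10 ug/mL streptavidin donor plus Ni-chelate acceptor beads.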
GLS inh: inhibitors of human glutaminase (GLS). Potency, µM (top dose mostly 45.5 µM), inactives show at the top dose activity change, negative = inhibition, most hits filed as inhibitors. 410,000 tested, 0.21% active. GLS enzymatic activity, qHTS titration; further: on the % scale 0 is the no-effect control and ±100 the full control effect
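Coupled fluorescence readout: glutamate oxidase/HRP/Amplex Red detect glutamate formed by hKGA from L-glutamine (1 mM solution added). Buffer 45 mM KH2PO4 pH 8.2, 0.02% Tween-20; reads at t0 and 30 min RT.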
L3MBTL1 block: L3MBTL1 (human) inhibition | Potency, µM (top dose mostly 57.1 µM), without a hit: at the highest dose activity, negative = inhibition, hits mostly inhibitors | AID 485360 | 230,000 tested, 0.66% active | Q9Y468 | AlphaScreen L3MBTL1–H3K9me1 peptide binding; further: on the % scale 0 is the no-effect control and ±100 the full control effect; nearly all actives have a fitted effect of over 60% in size
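AlphaScreen assay: L3MBTL1 (50 nM final) was preincubated 30 min at room temperature with biotinylated H3(1-15)K9me1 peptide (75 nM final), then 30 min with library compounds; streptavidin donor and nickel chelate acceptor beads (10 ug/mL final) added, 30 min dark.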
HP1b chromo inh: blocks HP1-beta chromodomain binding to methylated histone tails; 390,000 tested, 0.56% active; AID 540317; AlphaScreen HP1-beta / biotin-H3K9me3 peptide binding; Potency, µM (doses to about 114 µM), inactives show at the highest dose activity change, negative = inhibition, usual class: inhibitors; P83916; further: nearly all actives have a fitted effect of over 70% in size
Target sequence (P83916 whole entry, looked up): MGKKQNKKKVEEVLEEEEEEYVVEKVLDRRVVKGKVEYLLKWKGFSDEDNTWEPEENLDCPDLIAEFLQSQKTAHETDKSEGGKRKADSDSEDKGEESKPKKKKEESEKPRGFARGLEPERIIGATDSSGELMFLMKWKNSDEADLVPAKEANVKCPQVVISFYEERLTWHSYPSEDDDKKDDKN
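Compound inhibition of the preformed complex between 50 nM HP1-beta and 50 nM biotinylated H3K9me3 peptide was read by AlphaScreen. Buffer was PBS pH 7.4 with 0.01% Tween-20. Incubations ran 30 min at room temperature, with 10 ug/mL donor/acceptor beads.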
Active calls of the source: *; ? = inconclusive; nt = no result given; [ ] = another dose, or the depositor's remark. The call rests on the fitted dose curve; in most records, active means well fitted curve in the direction sought with a large enough effect; inconclusive means small, poorly fitted or top-dose-only effect, or another doubt; inactive means no such curve, though single readings can be large; an effect the other way counts as inactive or inconclusive. Potency means the concentration at half of the fitted maximal effect.

SMILES	G9a block	JMJD2A Tudor inh	BAZ2B inh	GLS inh	L3MBTL1 block	HP1b chromo inh
Cc1ccc(NC(=O)Cn2nc(C)c3nn(-c4ccc(Cl)cc4)c(C)c3c2=O)cc1C	0%[59 µM]	-4%	4%	-3%	nt	27%[57 µM]
C#CCOCCOCCOCCNc1nc(N2CCN(C(=O)[C@H]([C@@H](C)CC)n3cc([C@@H](N)CO)nn3)CC2)nc(N2CCN(C(=O)[C@H](CCCCN)n3cc([C@@H](N)CC(C)C)nn3)CC2)n1	?	50µM*	79µM*	-3%	-20%	44%
Oc1ccc(-c2n[nH]c(=S)n2Cc2ccccc2)cc1	1.1µM*	32µM*	1%	-1%	-1%	-8%
CCCCNc1c([N+](=O)[O-])cc(C(=O)O)cc1[N+](=O)[O-]	10%[59 µM]	-11%	-31%	6%	-3%	7%
Cc1cccc(Nc2nc(-c3cccs3)cs2)n1	8.9µM*	-23%	-32%	24%	-6%[11.4 µM]	-22%
CCOc1ccc(CNC(=O)Cc2ccc(NC(=O)N3CCSc4ncccc43)cc2)cc1	-6%[59 µM]	-8%	-17%	-1%	nt	25%
O=C(Nc1cccc2nsnc12)c1ccc(-c2cccc(Cl)c2)o1	25µM*	-13%	6%[57.1 µM]	10%	-12%	28%
Cc1ccc(Cl)cc1NC(=O)Cn1c(=O)cc(C)c2c(C)nn(C)c21	-3%[59 µM]	?	-25%	-5%	nt	30%
Cc1cn2c(=O)c(S(=O)(=O)NCCc3ccccc3)c(C)nc2s1	-5%[59 µM]	2%	-11%	-12%	nt	34%
CCNc1c(NC(=O)c2ccccc2OCC)c(=O)oc2ccccc12	6%[59 µM]	-10%	-1%	6%	nt	5%
CCOc1cc(-c2ccc3c(c2)OCO3)cc(=[O+]CC)c2c(C)oc(C)c12	nt	56µM*	nt	nt	nt	?
NS(=O)(=O)c1ccc(-c2c(-c3ccccc3)sc3ccccc23)cc1	-3%[0.501 µM]	79µM*	56µM*	-9%	?	13%
C#CCn1c(COc2ccccc2C)nc2ccccc21	-3%[59 µM]	-11%	-12%	3%	nt	13%
O=C(CCCn1ccc2cc(S(=O)(=O)N3CCCC3)ccc21)NCc1ccc(Cl)cc1	-5%[59 µM]	-17%	-18%	-1%	nt	-3%
CN1C(=O)c2cccc3c(S(=O)(=O)NCCc4ccccc4)ccc1c23	31%	53%	41%	0%	nt	115%
CN(C(=O)CSc1nc2ccc(NC(=O)COc3ccc(F)cc3)cc2s1)c1ccccc1	-3%[59 µM]	-18%	-14%	2%	nt	21%
COc1ccccc1OCC(=O)NNC(=O)CCCC(=O)NNC(=O)COc1ccccc1OC	?	4%	-1%	7%	-1%	31%
O=C(Cc1csc(-c2ccccc2)n1)NCc1ccc(F)cc1	45µM*	6%	6%	-16%	-6%	36%
Cc1ccc(Cl)cc1N1CCN(C(=O)Cn2nc(C)n3c(cc4sccc43)c2=O)CC1	-24%[59 µM]	-15%	-3%	0%	nt	27%
CC(C)(C)NC(=O)C(=O)NNC(=O)c1ccccc1	?	8.9µM*	?	3%	2%	16%
CCn1c(-c2cccn(Cc3ccccc3)c2=O)n[nH]c1=S	32µM*	?	-2%	7%	8%	18%
COc1ccc(-c2cnnn2-c2ccc(NC(=O)/C=C/c3ccc(OC)c(OC)c3)cc2)cc1	50µM*	-19%	-3%	0%	-14%	?
C#CCOCCOCCOCCNc1nc(N2CCN(C(=O)[C@H](CCCCN)n3cc(CN)nn3)CC2)nc(N2CCN(C(=O)[C@H](CC(N)=O)n3cc(C(N)[C@H](C)CC)nn3)CC2)n1 (stereo not given in full)	nt	40µM*	nt	1%	-8%	15%
CS(=O)(=O)Nc1ccccc1C(=O)Nc1cc2c(cc1C(=O)O)OCCCO2	8.9µM*	1%	4%	19%	nt	14%
COc1ccc(-[n+]2c(C)cc(/C=C3\Sc4ccccc4N3C)cc2C)cc1	50µM*	-4%	-15%	13%	9%	65%
SMILES	G9a block	JMJD2A Tudor inh	BAZ2B inh	GLS inh	L3MBTL1 block	HP1b chromo inh
CCn1cc([N+](=O)[O-])c(C(=O)N2N=C(c3ccc(O)c(OC)c3)CC2c2ccccc2O)n1 (stereo not given)	40µM*	-28%	-6%	25%	-1%	-21%
CN(C)c1ccc(CNCCC2CCOC(C)(C)C2)cc1 (stereo not given)	45µM*	nt	?	nt	nt	nt
O=C(O)c1cccc(N2C(=O)c3ccc4c5c(ccc(c35)C2=O)C(=O)N(c2cccc(C(=O)O)c2)C4=O)c1	13%[12.7 µM]	-28%	?	0%	nt	1%
Cc1ccc(OCCn2c(=S)[nH]c3c(N)ncnc32)cc1	3.5µM*	5µM*	-26%	?	-10%	?
Cc1sc2c(c1C)C(=O)NC(c1ccccc1F)N2 (stereo not given)	10µM*	?	-27%	-3%	3%	?
c1cn(CCCNC2CCCCCCC2)cn1	nt	40µM*	nt	2%	nt	?
CCOc1ccc(-n2c(-c3ccco3)n[nH]c2=S)cc1	3.2µM*	5.6µM*	?	10%	-5%	?
Cc1nccn1CCOc1ccc(Cl)cc1	8.9µM*	4.5µM*	45µM*	3%	-6%	?
CCC(=O)/C=C1/Sc2ccc(OC)cc2N1CCO	1%	?	-1%	-21%	-6%	-21%
Cc1ccc(C)c(Nc2cc(C(=O)NC3CCCCC3)c3ccccc3n2)c1	-6%[59 µM]	-12%	nt	2%	nt	17%
Oc1ccccc1/C=N/Nc1nccnc1Cl	-6%[12.7 µM]	?	35µM*	0%	nt	33%
CCOc1cc(C#N)c(NC(=O)Cn2nnc(-c3ccc(C)cc3)n2)cc1OCC	5%[59 µM]	-6%	-21%	0%	nt	31%
Cn1cccc1C(=O)Nc1nc(-c2ccccn2)cs1	nt	56µM*	18µM*	1%	32µM*	?
Cc1c2cnn(-c3ccccc3)c(=O)c2c(C)n1CC(=O)NCCc1ccc(Cl)cc1	0%[59 µM]	3%	-2%	3%	nt	45%
CCOc1ccccc1Oc1ncnc2c1oc1ccccc12	9%[59 µM]	19%	43%	-12%	nt	75%
CC(C)(C)c1nnc(NC(=O)C2CCN(C(=O)c3ccccc3)CC2)s1	nt	-10%	nt	nt	nt	23%
COc1cccc(-c2ccc(NC(=O)C3CCCN(Cc4cnn(C)c4)C3)cc2)c1 (stereo not given)	31%[59 µM]	-11%	?	-7%	nt	24%
CCOc1ccccc1CN1CCN(Cc2ccc3cc(F)ccc3n2)CC1CCO (stereo not given)	79µM*	-14%	-31%	1%	-4%	36%
N#CC1=C(N)OC2=C(CCC/C2=C/c2ccoc2)C1c1ccoc1 (stereo not given)	16µM*	nt	?	nt	16µM*	nt
O=C(O)/C=C/C(=O)Nc1cccnc1	-13%[59 µM]	3%	-25%	-7%	7%	49%
OCCCn1c(-c2ccccc2)n[nH]c1=S	7.9µM*	28µM*	-3%	-9%	-18%	24%
CC1CCc2c(sc(NC(=O)Cc3ccccc3)c2C(=O)Nc2ccc(Cl)cc2)C1 (stereo not given)	-1%[59 µM]	-10%	3%	-3%	nt	43%

Source: PubChem BioAssay
